High-throughput results as filed in PubChem BioAssay.
Most compounds without a hit are left out; they make up all but 3.5% or so of the library.
BoNT F protease: blocks Botulinum neurotoxin F light chain protease. Multiplex microsphere protease cleavage assay, flow cytometry. inhibition, % at 10 µM. 0.22% of 360,000 active; in the data active means inhibition above about 35%, passing the limit was not always enough; inconclusive means no clear call, values can overlap the other calls
Anthrax LF prot: blocks Bacillus anthracis lethal factor protease; 0.12% of 360,000 active; inhibition, % at 10 µM; P15917; multiplex microsphere protease cleavage assay, LF
Target sequence (P15917 whole entry, looked up): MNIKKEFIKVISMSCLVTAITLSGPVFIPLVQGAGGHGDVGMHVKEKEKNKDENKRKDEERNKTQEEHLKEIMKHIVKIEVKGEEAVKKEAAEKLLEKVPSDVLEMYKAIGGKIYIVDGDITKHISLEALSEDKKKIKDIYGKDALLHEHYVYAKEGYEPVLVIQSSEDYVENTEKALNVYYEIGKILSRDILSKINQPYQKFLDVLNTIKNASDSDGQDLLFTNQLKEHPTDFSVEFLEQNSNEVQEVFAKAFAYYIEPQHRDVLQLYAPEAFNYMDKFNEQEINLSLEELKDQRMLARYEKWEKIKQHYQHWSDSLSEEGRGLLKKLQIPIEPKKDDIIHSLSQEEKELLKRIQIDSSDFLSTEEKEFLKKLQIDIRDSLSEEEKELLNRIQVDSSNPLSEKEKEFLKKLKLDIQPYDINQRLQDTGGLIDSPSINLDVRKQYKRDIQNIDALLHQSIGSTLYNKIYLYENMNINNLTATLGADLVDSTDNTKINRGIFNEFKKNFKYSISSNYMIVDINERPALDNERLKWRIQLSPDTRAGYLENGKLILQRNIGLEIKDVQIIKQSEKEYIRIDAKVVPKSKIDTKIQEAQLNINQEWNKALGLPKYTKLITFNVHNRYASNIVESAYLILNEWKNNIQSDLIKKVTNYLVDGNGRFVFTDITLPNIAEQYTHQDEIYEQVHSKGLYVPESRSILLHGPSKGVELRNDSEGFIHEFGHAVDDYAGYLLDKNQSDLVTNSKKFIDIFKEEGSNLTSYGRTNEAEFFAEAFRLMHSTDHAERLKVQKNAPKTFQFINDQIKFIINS
Vc quorum ag: induces V. cholerae light production without autoinducers | 0.16% of 350,000 active | V. cholerae BH1578 lux reporter, luminescence, 6 h | activation, % at 18.7 µM; in the data active means activation mostly above about 9.7%, no sharp cut-off; inconclusive means no clear call, values can overlap the other calls; inactive means mostly below about 3.7%
BoNT A protease: blocks Botulinum neurotoxin A light chain protease; multiplex microsphere protease substrate cleavage, flow cytometry; inhibition, % at 10 µM; 0.17% of 360,000 active
Bead autofluor: flagged as autofluorescent in microsphere protease counterscreen; compound autofluorescence counterscreen, microsphere flow cytometry; active compounds read high; fluorescence intensity (no concentration beside the values); 3.1% of 360,000 active; in the data active means fluorescence intensity above about 16000; inconclusive means no clear call, values can overlap the other calls
Each line names hits and unclear results; the compound was inactive in the other large screens. Unless noted, no stated cut-off is given here; in the data, active means inhibition above about 30%; inconclusive means no clear call, values can overlap the other calls; inactive means below that.

CCOC(=O)C1CCN(C(=O)Cn2nc(CC)n3cccc3c2=O)CC1	none
CC(NS(=O)(=O)c1ccc(Cl)cc1)C(c1cccs1)N1CCN(C)CC1 (configuration not stated)	none
O=C(Nc1ccc(OCc2ccccc2)cc1)Nc1nnc([C@H]2C[C@H](O)[C@@H](CO)O2)s1	none
CCCc1nc2cc(CC(=O)OC)ccc2o1	Bead autofluor 24068
COc1ccccc1OCC(=O)NCC1CCCCC1	Bead autofluor 23960
COCCN(Cc1ccccc1)C(=O)c1c(C)nn(-c2ccccc2)c1C	none
CCOc1cc(/C=N/NC(=O)c2cccnc2)ccc1OCc1ccc(C(=O)OC)o1	none
O=C(COc1ccc(S(=O)(=O)NC2CCCCC2)cc1)N1CCN(c2cccc(Cl)c2)CC1	Bead autofluor 22384
NC(=O)NOCc1ccccc1F	none
Cc1ccccc1Nc1c(F)c(F)c(F)c(F)c1C(=O)O	none
CCN(CC)C(=O)c1cncc(C(=O)N(CC)CC)c1-c1ccccc1	Bead autofluor 20311
COc1ccc(-c2cc(-c3nnc(COC(=O)CC4CC5CCC4C5)o3)c3ccccc3n2)cc1OC (configuration not stated)	BoNT A protease 52
Cc1nc(NC(=O)CCN2C(=O)C3CC=CCC3C2=O)sc1C (configuration not stated)	none
CC(=O)Oc1cccc(-c2nc3ccccc3c(=O)o2)c1	none
CC(C)(CNC(=O)c1ccccc1F)CNC(=O)c1ccccc1F	none
CCN(c1ccccc1)S(=O)(=O)c1ccc(C(=O)NCc2ccco2)cc1	none
C=CCn1c(SCc2c(C)noc2C)nc2sc3c(c2c1=O)CCCCC3	Bead autofluor 24051
COc1ccccc1NC(=O)CSc1nccc(=O)[nH]1	BoNT A protease inconclusive, Bead autofluor 21630
Cc1ccc2nc(CSc3nc(C)cc(C)c3C#N)[nH]c2c1	Bead autofluor 21126
CC(NC(=O)C(c1ccccc1)c1ccccc1)C(=O)N1CCCCC1 (configuration not stated)	none
CC(C)CCOP(=O)(c1ccc(N(C)C)cc1)C(O)c1ccccn1 (configuration not stated)	Bead autofluor 16641
Fc1ccc(-c2nnc(Cc3ccc(Cl)cc3)o2)cc1	none
Cc1ccc(-n2nc3c4c(cccc4c2=O)-c2ccccc2-3)cc1	Bead autofluor 19852
CC(NC(=O)c1ccc(C(C)(C)C)cc1)C(=O)O (configuration not stated)	Bead autofluor 21690
C=CCOc1ccccc1/C=c1\sc2nc(=O)c(C)nn2c1=O	Bead autofluor 23330
C/C(=N\S(=O)(=O)c1ccc(C)cc1)N1CCN(S(=O)(=O)c2ccccc2)C1C(C)C (configuration not stated)	Bead autofluor 22111
CCOC(=O)Cn1nc(C)n(-c2c(C)cccc2C)c1=O	none
O=C(Nc1cccc(Cn2cccn2)c1)c1cc2c(s1)CCCC2	Bead autofluor 16682
COc1cc(OC)c(C2C(C(=O)Nc3ccccc3)=C(C)Nc3ncnn32)cc1OC (configuration not stated)	Bead autofluor 16373
Cc1ccc(-n2c(C)nn(CC#N)c2=O)cc1	none
COc1ccc(NC(=O)N2c3ccccc3CC2C)cc1OC (configuration not stated)	none (no result: Vc quorum ag)
Cc1c(C)n2c(SCC(=O)N3CCCCCC3)nnc2[nH]c1=O	none
CCc1nnc2c(NCCc3ccccc3)nc3ccccc3n12	none
COCCN(C(=O)COC(=O)c1cc2ccccc2cc1OC)c1c(N)n(Cc2ccccc2)c(=O)[nH]c1=O	BoNT A protease inconclusive, Bead autofluor inconclusive
COc1ccc(/C=N/Nc2nc(-c3ccc(C)cc3)c(NC(C)=O)s2)cc1OC	BoNT F protease inconclusive, Anthrax LF prot 36
COc1ccc2[nH]c(=O)c(CN(C(=O)c3cccnc3)c3ccc(C)cc3C)cc2c1	none
CCCCCCCCN1C(=O)[C@H](CC(=O)N2CCOCC2)C[C@@]2(C(=O)OCC)CCCC=C12	none (no result: Vc quorum ag)
CCCCn1c(N)c(N(CCOC)C(=O)c2ccc(COc3ccccc3)o2)c(=O)[nH]c1=O	none
O=C(Nc1cccc(Cl)c1)N1CCSc2cc(Cl)ccc21	Bead autofluor 19711
O=C(CSc1nc2ccccc2n1CC(=O)N1CCCC1)Nc1nccs1	Bead autofluor 23314
O=C(c1cccc(C(F)(F)F)c1)N1CCC(O)(CS(=O)(=O)Cc2ccc(Cl)cc2)CC1	Bead autofluor 17295
CCOc1ccc2c(C)c(C(=O)O)oc2c1OCC	none
CC(=O)OCC(=O)c1c[nH]c2ccccc12	none
O=C(N/N=C\c1c(O)ccc2ccccc12)c1ccc(S(=O)(=O)N2CCCCC2)cc1	BoNT A protease 32
CCN(CC)c1ccc(C=Nc2cc(C)ccc2C)c(O)c1	BoNT A protease 72.4
O=C(CN1CCN(C(=O)C2CC2)CC1)Nc1ccc(Cl)cc1F	none
CCOC(=O)c1ccc(NC(=O)N(CC)CC)cc1	BoNT A protease inconclusive, Bead autofluor 20244
Cc1nnc(NC(=O)c2ccc(-c3cccc(C(F)(F)F)c3)o2)s1	none
Cn1c(-c2ccc3c(c2)OCO3)cnc1NC(=O)CCC(=O)NCCc1ccccc1	Bead autofluor 22472
Fc1cccc(C[n+]2csc3ccccc32)c1	Bead autofluor 17119
COC(=O)CN(C#N)c1nc(OC)nc(N(C)C)n1	Bead autofluor 17155
COc1cccc(N2CCN(Cc3nc(N)nc(Nc4ccccc4OC)n3)CC2)c1	none
CCC(=O)N1N=C(c2ccc(NS(C)(=O)=O)cc2)CC1c1ccc(C)cc1 (configuration not stated)	BoNT A protease inconclusive, Bead autofluor 19251
Cc1cccc2cc(/C=C3\N=C(c4ccccc4)OC3=O)c(N3CCOCC3)nc12	BoNT F protease 41, Anthrax LF prot 65, BoNT A protease 124
CN(C)c1ccc(CC(=O)N2CCCC(c3cc(C(=O)Nc4ccc5c(c4)OCO5)no3)C2)cc1 (configuration not stated)	none
O=C1c2ccccc2C(=O)N1CCC(=O)N1CCc2ccccc21	Bead autofluor 22459
CCc1ccccc1NC(=O)CN1CCC(NC(=O)COC)CC1	BoNT A protease inconclusive, Bead autofluor 23013
Cc1cccc(NC(=O)Cn2c(=O)n3nc(CCn4nc(C)cc4C)nc3c3ccccc32)c1	Bead autofluor 21276
COc1cccc2c1OC[C@@H](CO)[C@H]2N(C)C(=O)Nc1ccc(Cl)cc1Cl	Bead autofluor 17819
Cn1c(=O)c2c(nc(CN3CCN(C(c4ccccc4)c4ccccc4)CC3)n2CC(N)=O)n(C)c1=O	Bead autofluor 21667
CCOC(=O)C1=C(C)NC2=C(C(=O)C(C(=O)OC)C(C)C2)C1c1ccc(OC)c(O)c1 (configuration not stated)	BoNT A protease inconclusive, Bead autofluor 23122
Cc1ccc(C(=O)N/C(=C/c2ccc(F)cc2)C(=O)NCc2ccncc2)cc1	none
O=C(CSc1ncn[nH]1)N(C1CCCCC1)C1CCCCC1	Bead autofluor 20145
Cc1ccc2c(c1)NC(=O)CC(c1ccccc1)=N2	none (no result: Vc quorum ag)
CC1Cc2cc(/C(O)=C3/C(=O)C(=O)N(CCCn4ccnc4)C3c3ccncc3)ccc2O1 (configuration not stated)	none
